Counter-ions that a name gives are not always drawn. ± gives the standard deviation of the averaged measurements. Whole data set: some 1,300 compounds, median “normalised cell viability” near 1, cut for the lowest 2% near 0.15. The sample holds the lowest values, similar compounds and a random draw of the others, so the mix is not that of the screen.

We go through 34 molecules from the supplement of paper PMC6609913.

For the test, the system named is V-C8 + BRCA2 (BRCA2-proficient hamster cells). Put plainly: normalised cell viability (fraction of plate median); higher = more viable cells (less toxic). As to conditions: 5 µM. An outline of the steps:
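Hamster V-C8 cells lacking BRCA2 and V-C8 cells with BRCA2 restored were seeded in 96-well plates. Library drugs (10 mM DMSO stocks) were added 24 h later at 5 μM in 100 μl medium, next to DMSO control wells, for 3 days (screen 1) or 6 days (screen 2). Cell viability was read by resazurin assay, median-plate normalised (modified robust per cent of sample), and triplicate wells were averaged.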

As to `CNNCc1ccc(C(=O)NC(C)C)cc1` [Procarbazine hydrochloride], the normalised cell viability (treatment time: 3 days) turned out to be 0.879 ± 0.049 and the normalised cell viability (treatment time: 6 days) amounted to 0.956 ± 0.099.

As to `Cc1ccnc2c1NC(=O)c1cccnc1N2C1CC1` [Nevirapine], the normalised cell viability was 1.03 ± 0.087 (treatment time: 3 days) and 1.05 ± 0.047 (treatment time: 6 days).

Turning to `CCOCCn1c(N2CCCN(C)CC2)nc2ccccc21` [Emedastine], the normalised cell viability by setting is: (treatment time: 3 days) 1.07 ± 0.11; (treatment time: 6 days) 1.06 ± 0.032.

With `O=C1C=CC(=O)c2c1ccc1c2ccc2ccccc21` [Chrysene-1,4-quinone], the normalised cell viability (treatment time: 3 days) worked out at 1.024 ± 0.0027 and the normalised cell viability (treatment time: 6 days) amounted to 1 ± 0.11.

For `CC(C)(C)NCC(O)COc1cccc2c1CCC(=O)N2` (stereo not drawn) [Carteolol hydrochloride], the normalised cell viability (treatment time: 3 days) is 1.06 ± 0.052 and the normalised cell viability (treatment time: 6 days) came out at 1.06 ± 0.044.

`CCCN(CCC)C(=O)C(CCC(=O)O)NC(=O)c1ccccc1` (stereo not drawn) [Proglumide]: the normalised cell viability (treatment time: 3 days) was 0.993 ± 0.11 and the normalised cell viability (treatment time: 6 days) was determined as 0.986 ± 0.14.

Take `COC(=O)Nc1nc2cc(C(=O)c3cccs3)ccc2[nH]1` [Nocodazole]: the normalised cell viability (treatment time: 3 days) amounted to 0.143 ± 0.0097 and the normalised cell viability (treatment time: 6 days) was 0.132 ± 0.01.

Take `COC(=O)Nc1nc2cc(C(=O)c3ccc(F)cc3)ccc2[nH]1` [Flubendazol]: the normalised cell viability reads like this: (treatment time: 3 days) 0.168 ± 0.017; (treatment time: 6 days) 0.167 ± 0.0085.

Regarding `CO[C@H]1C[C@H](O[C@H]2[C@H](C)[C@@H](O[C@@H]3O[C@H](C)C[C@H](N(C)C)[C@H]3OC(C)=O)[C@@H](C)C[C@@]3(CO3)C(=O)[C@H](C)[C@@H](OC(C)=O)[C@@H](C)[C@@H](C)OC(=O)[C@@H]2C)O[C@@H](C)[C@@H]1OC(C)=O` [Troleandomycin], the normalised cell viability (treatment time: 3 days) was found to be 1.08 ± 0.027 and the normalised cell viability (treatment time: 6 days) is 1.06 ± 0.04.

Turning to `CC(C)(C)NC(=O)[C@@H]1C[C@@H]2CCCC[C@@H]2CN1C[C@@H](O)[C@H](Cc1ccccc1)NC(=O)[C@H](CC(N)=O)NC(=O)c1ccc2ccccc2n1` [Saquinavir mesylate], the normalised cell viability (treatment time: 3 days) was determined as 0.842 ± 0.061 and the normalised cell viability (treatment time: 6 days) turned out to be 0.952 ± 0.073.

Take `NC12CC3CC(CC(C3)C1)C2` [Adamantamine fumarate]: the normalised cell viability is 0.885 ± 0.035 (treatment time: 3 days) and 0.95 ± 0.053 (treatment time: 6 days).

`COc1cc(OC)c(C(=O)CCCN2CCCC2)c(OC)c1` [Buflomedil hydrochloride]: the normalised cell viability runs as follows: (treatment time: 3 days) 1.04 ± 0.096; (treatment time: 6 days) 1.07 ± 0.025.

With `CC(C)[C@H]1CC[C@H](C(=O)N[C@H](Cc2ccccc2)C(=O)O)CC1` [Nateglinide], the normalised cell viability by setting is: (treatment time: 3 days) 1.04 ± 0.051; (treatment time: 6 days) 1.04 ± 0.091.

For the molecule `CC(C)NCC(O)c1ccc2ccccc2c1` (stereo not drawn) [Pronethalol hydrochloride], the normalised cell viability is, setting by setting: (treatment time: 3 days) 0.972 ± 0.037; (treatment time: 6 days) 0.995 ± 0.041.

As for `N=C(NCCCCCCNC(=N)NC(=N)Nc1ccc(Cl)cc1)NC(=N)Nc1ccc(Cl)cc1` [Chlorhexidine], the normalised cell viability runs as follows: (treatment time: 3 days) 0.117 ± 0.0076; (treatment time: 6 days) 0.103 ± 0.0066.

Turning to `N[C@H]1CONC1=O` [(S)-(-)-Cycloserine], the normalised cell viability is, setting by setting: (treatment time: 3 days) 1.04 ± 0.043; (treatment time: 6 days) 0.917 ± 0.29.

Turning to `Nc1ccc(C(=O)O)c(O)c1` [4-aminosalicylic acid], the normalised cell viability turned out to be 0.944 ± 0.086 (treatment time: 3 days) and 1.03 ± 0.043 (treatment time: 6 days).

In the case of `NC(=O)c1cnccn1` [Pyrazinamide], the normalised cell viability was determined as 1.14 ± 0.039 (treatment time: 3 days) and 1.02 ± 0.043 (treatment time: 6 days).

Regarding `NC(=O)c1cc[n+](CC2=C(C(=O)[O-])N3C(=O)[C@@H](NC(=O)[C@@H](c4ccccc4)S(=O)(=O)O)[C@H]3SC2)cc1` [Cefsulodin sodium salt], the normalised cell viability (treatment time: 3 days) was determined as 0.981 ± 0.043 and the normalised cell viability (treatment time: 6 days) came out at 1.06 ± 0.048.

In the case of `CC1CNc2c(cccc2S(=O)(=O)N[C@@H](CCCNC(=N)N)C(=O)N2CC[C@@H](C)C[C@@H]2C(=O)O)C1` (stereo partly drawn) [Argatroban], the normalised cell viability by setting is: (treatment time: 3 days) 1.203 ± 0.0019; (treatment time: 6 days) 1.12 ± 0.14.

As to `CCCCC(CC)CNC(=N)NC(=N)NCCCCCCNC(=N)NC(=N)NCC(CC)CCCC` (stereo not drawn) [Alexidine dihydrochloride], the normalised cell viability (treatment time: 3 days) was 0.143 ± 0.002 and the normalised cell viability (treatment time: 6 days) is 0.149 ± 0.011.

Take `CN1C(C)(C)CCCC1(C)C` [Pempidine tartrate]: the normalised cell viability (treatment time: 3 days) amounted to 1.1 ± 0.035 and the normalised cell viability (treatment time: 6 days) turned out to be 1.007 ± 0.0034.

In the case of `CN1CCCN=C1/C=C/c1cccs1` [Pyrantel tartrate], the normalised cell viability (treatment time: 3 days) is 1.04 ± 0.05 and the normalised cell viability (treatment time: 6 days) came to 1.03 ± 0.026.

Regarding `CCN1CCCC1CNC(=O)c1cc(S(=O)(=O)CC)c(N)cc1OC` (stereo not drawn) [Amisulpride], the normalised cell viability came to 0.974 ± 0.017 (treatment time: 3 days) and 0.991 ± 0.058 (treatment time: 6 days).

`CN1CCN(CCCN2c3ccccc3Sc3ccc(S(=O)(=O)N(C)C)cc32)CC1` [Thioproperazine dimesylate]: the normalised cell viability was 0.884 ± 0.11 (treatment time: 3 days) and 0.834 ± 0.039 (treatment time: 6 days).

Turning to `OCCN1CCN(CCCN2c3ccccc3Sc3ccc(C(F)(F)F)cc32)CC1` [Fluphenazine dihydrochloride], the normalised cell viability was determined as 0.825 ± 0.062 (treatment time: 3 days) and 0.662 ± 0.096 (treatment time: 6 days).

For `CCCC1O[C@@H]2C[C@H]3[C@@H]4CCC5=CC(=O)C=C[C@]5(C)[C@H]4[C@@H](O)C[C@]3(C)[C@]2(C(=O)CO)O1` (stereo partly drawn) [Budesonide], the normalised cell viability reads like this: (treatment time: 3 days) 0.9516 ± 0.0071; (treatment time: 6 days) 0.936 ± 0.024.

Consider `Cc1onc(-c2ccccc2)c1C(=O)N[C@@H]1C(=O)N2[C@@H]1SC(C)(C)[C@@H]2C(=O)O` [Oxacillin sodium], for which the normalised cell viability (treatment time: 3 days) worked out at 1.04 ± 0.042 and the normalised cell viability (treatment time: 6 days) was 0.989 ± 0.025.

`CN1C(C(=O)Nc2ccccn2)=C(O)c2ccccc2S1(=O)=O` [Piroxicam]: the normalised cell viability runs as follows: (treatment time: 3 days) 1.02 ± 0.032; (treatment time: 6 days) 1.05 ± 0.015.

Regarding `CC(C)c1c(C(=O)Nc2ccccc2)c(-c2ccccc2)c(-c2ccc(F)cc2)n1CC[C@@H](O)C[C@@H](O)CC(=O)O` [Atorvastatin], the normalised cell viability was 0.701 ± 0.01 (treatment time: 3 days) and 0.743 ± 0.017 (treatment time: 6 days).

With `O=C(CCCCCCC(=O)Nc1ccccc1)NO` [Vorinostat], the normalised cell viability came out at 0.132 ± 0.0091 (treatment time: 3 days) and 0.17 ± 0.021 (treatment time: 6 days).

Take `O=C1CC2(CCCC2)CC(=O)N1CCCCN1CCN(c2ncccn2)CC1` [Buspirone hydrochloride]: the normalised cell viability is 0.997 ± 0.038 (treatment time: 3 days) and 1.083 ± 0.0083 (treatment time: 6 days).

Regarding `CC(C)(O/N=C(\C(=O)N[C@@H]1C(=O)N2C(C(=O)[O-])=C(C[n+]3ccccc3)CS[C@H]12)c1csc(N)n1)C(=O)O` [Ceftazidime pentahydrate], the normalised cell viability came out at 1.03 ± 0.011 (treatment time: 3 days) and 1 ± 0.039 (treatment time: 6 days).

Consider `C[C@@]1(O)CCOC(=O)C1` [Mevalonic-D, L acid lactone], for which the normalised cell viability (treatment time: 3 days) came to 1.09 ± 0.038 and the normalised cell viability (treatment time: 6 days) amounted to 1.06 ± 0.054.
